{"source": "PubChem BioAssay AID623868", "about": "(Vanderbilt High Throughput Screening Facility, 2012)", "note": "Screen size: about 2,100 compounds; about 760 (36%) were called active. These entries were drawn from the full list. Values without a mark were called inactive.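 How the source made its calls: active means thallium-flux fluorescence traces judged by eye to show enhanced or reduced glutamate response, manual score 1 or -1, so both directions (some results past the limit were not filed as active); inactive means the rest, including fluorescent or raised-baseline compounds.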", "data": [{"assay": "non-GIRK thallium flux modulation in mGlu8 cells, confirmation, counter-screen for GIRK activator project, cell-based, HEK-293 rmGlu8, no GIRK (AID 623868);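 further: extra codes mark interference with 3 for fluorescent and 4 for baseline rise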", "details": "thallium flux fluorescence, at 10 µM, actives lie on both sides, codes: 1 enhancer, -1 blocker, 0 none, thallium stimulus containing EC20 glutamate", "values": [{"smiles": "Cc1cccc(C(=O)NNC(=O)C(=O)NC(C)(C)C)c1", "manual score": "1 (active)"}, {"smiles": "COc1cccc(NC(=O)COc2ccc(C)cc2)c1", "manual score": 0}, {"smiles": "CC(/C=N/n1c(-c2ccco2)n[nH]c1=S)=C\\c1ccccc1", "manual score": "1 (active)"}, {"smiles": "O=C(NC(=S)Nc1ccc(N2CCCCC2)c(Cl)c1)c1cccs1", "manual score": "1 (active)"}, {"smiles": "COc1ccc(C)cc1NC(=O)Nc1ccccc1", "manual score": 0}, {"smiles": "CN1C(=O)NC(c2ccccc2)C2=C1CN(Cc1ccccc1)C2=O", "note": "(centres undefined)", "manual score": 0}, {"smiles": "Cc1sccc1C1C(C#N)=C(N)SC(N)=C1C#N", "manual score": "-1 (active)"}, {"smiles": "CC(C)CC(NS(=O)(=O)c1ccc2c(c1)oc(=O)n2C)C(=O)NC1CCCc2ccccc21", "note": "(centres undefined)", "manual score": 0}, {"smiles": "S=c1[nH]ccn1-c1cccc(Cl)c1", "manual score": 0}, {"smiles": "CCSc1nnc(NC(=O)C(Cc2ccccc2)n2cccc2)s1", "note": "(centres undefined)", "manual score": 0}, {"smiles": "CCN(C(=O)CSc1nc2ccccc2n1CCc1ccccc1)C1CCS(=O)(=O)C1", "note": "(centres undefined)", "manual score": 0}, {"smiles": "CC(=O)Nc1ccc(SCC(=O)c2cc(C)n(-c3ccccc3F)c2C)cc1", "manual score": 0.5}, {"smiles": "CCC(=O)n1nc(-c2cccnc2)nc1NCc1ccc(OC)cc1", "manual score": "-1 (active)"}, {"smiles": "O=C(c1ccco1)N1CCN(C(=O)c2cnn3c2NC(c2cccs2)CC3C(F)(F)F)CC1", "note": "(centres undefined)", "manual score": 0}, {"smiles": "Cc1ccc(NC2CC(=O)N(CCc3ccccc3)C2=O)cc1", "note": "(centres undefined)", "manual score": 0}, {"smiles": "COc1ccc2cc(C(=O)Nc3ccccc3)sc(=O)c2c1OC", "manual score": 0}, {"smiles": "CC1CC(C)CN(Cc2nc(N)nc(Nc3ccc4ccccc4c3)n2)C1", "note": "(centres undefined)", "manual score": 0}, {"smiles": "CN(C)S(=O)(=O)c1cccc(NC(=S)Nc2cc(Cl)cc(Cl)c2)c1", "manual score": 0}, {"smiles": "O=C(CSc1nc(O)cc(=O)n1-c1ccccc1)N1CCCCC1", "manual score": 2}, {"smiles": "CCn1c(SCC(N)=O)nc2c(c1=O)C1(CCCC1)Cc1ccccc1-2", "manual score": 0}, {"smiles": "C=CCN1C(=O)/C(=C2/Sc3ccccc3N2C)SC1=Nc1c(C)n[nH]c1C", "manual score": 0}, {"smiles": "CCOC(=O)C1CCCN(c2nc(C)nc3c2oc2ccccc23)C1", "note": "(centres undefined)", "manual score": 0}, {"smiles": "CCCCn1c(CN(Cc2ccccc2)Cc2ccccc2)nc2c1c(=O)n(C)c(=O)n2C", "manual score": 0}, {"smiles": "CCC1(c2ccc(Cl)cc2)NC(=S)N(c2ccccc2)N1", "note": "(centres undefined)", "manual score": "1 (active)"}, {"smiles": "COc1cccc(N(CC(=O)Nc2cccc(C(C)=O)c2)S(C)(=O)=O)c1", "manual score": 0}, {"smiles": "O=C(N/N=C\\c1ccc(Cl)s1)c1cccs1", "manual score": "1 (active)"}, {"smiles": "Cc1cccc(NC(=S)NC(=O)c2ccco2)n1", "manual score": "1 (active)"}, {"smiles": "CCOC(=O)c1ccccc1NC(=O)CSc1nnc(COc2ccccc2)n1CC", "manual score": 0}, {"smiles": "O=C(Nc1nnc(-c2ccc(Cl)cc2)o1)c1cccc(N2C(=O)CCC2=O)c1", "manual score": "1 (active)"}, {"smiles": "COc1ccccc1NC(=O)COc1ccc(Br)cc1CO", "manual score": 0}, {"smiles": "O=C(NC(=S)N1CCN(Cc2ccc3c(c2)OCO3)CC1)c1cccc(Br)c1", "manual score": "1 (active)"}, {"smiles": "COC(=O)c1cc(CSc2nc3ccc(C)cc3[nH]2)oc1C", "manual score": "-1 (active)"}, {"smiles": "CC(C)CCOP(=O)(c1ccc(N(C)C)cc1)C(O)c1ccccn1", "note": "(centres undefined)", "manual score": 0}, {"smiles": "O=S(=O)(Cc1ccccc1)N1CCc2ccccc21", "manual score": 3}, {"smiles": "O=c1c(-c2ccccc2)nc(-c2ccccc2)cn1O", "manual score": "1 (active)"}, {"smiles": "COc1cc(OC)c2nc(C)c3c(c2c1)N(c1ccc(O)cc1)CC3", "manual score": 0}, {"smiles": "Fc1ccc(-c2nnc3ccc(N4CCc5ccccc5C4)nn23)cc1", "manual score": 0}, {"smiles": "O=C(COc1ccc(Br)cc1Br)NC(=S)N1CCCc2ccccc21", "manual score": 0.5}, {"smiles": "O=C(C1CCCN(Cc2cccs2)C1)N1CCCCCC1", "note": "(centres undefined)", "manual score": 0}, {"smiles": "CCOC(=O)CSc1cccc2cccnc12", "manual score": "1 (active)"}, {"smiles": "Cc1ccsc1/C=N/NC(=O)c1sccc1C", "manual score": "1 (active)"}, {"smiles": "Cc1cccc(-n2c(C)nc3sccc3c2=O)c1", "manual score": 0}, {"smiles": "CN(C=O)CP(=O)(O)CCN1CCCC1=O", "manual score": 0}, {"smiles": "O=C(c1ccc(Br)o1)N1CCN(c2ccc3nnc(-c4ccc(F)cc4)n3n2)CC1", "manual score": "-1 (active)"}, {"smiles": "O=C(NNc1ccccc1Br)C(=O)n1ccc2ccccc21", "manual score": "1 (active)"}, {"smiles": "CSc1nc(Sc2ccccc2)c2ccccc2n1", "manual score": 0}, {"smiles": "COc1ccc(NC2=NC(=S)N(c3ccccc3C)C23CCCCC3)cc1", "manual score": "1 (active)"}, {"smiles": "CN(C)Cc1cc(C(C)(C)C)c(O)c(C(C)(C)C)c1", "manual score": 0}, {"smiles": "CN(C)c1ccc(/C=N\\NC(=S)SCN2C(=O)C3CCC(C)(C2=O)C3(C)C)cc1", "note": "(centres undefined)", "manual score": 0.5}]}]}
